Laboratory results as given in PubChem BioAssay AID1159580 (chemical genetic matrix, 2015).
Out of some 5,500 compounds screened, about 2,000 (36%) were called active. Another 18% or so got no clear call; they are omitted. No stated cut-off is given here; in the data, active means normalized growth mostly below about 0.91 (no sharp cut-off); inconclusive means no clear call, values can overlap the other calls; inactive means mostly above about 0.92. The list shows a part of the results.

Assay: chemical genetic growth profiling, strain panel (AID 1159580);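 further: tested at 20 µM; growth read once vehicle control cultures reached saturation at 30 °C; 1 = growth at the plate median or of vehicle wells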
Settings: growth OD
[1] = S. cerevisiae deletion strains, locus YAL013W, strain DEP1, stronger effect = lower value
[2] = S. cerevisiae deletion strains, locus YBR229C, strain ROT2, stronger effect = lower value
[3] = S. cerevisiae deletion strains, locus YDL101C, strain DUN1, stronger effect = lower value
[4] = S. cerevisiae deletion strains, locus YDR150W, strain NUM1, stronger effect = lower value
[5] = S. cerevisiae deletion strains, locus YEL061C, strain CIN8, stronger effect = lower value
[6] = S. cerevisiae deletion strains, locus YGR078C, strain PAC10, stronger effect = lower value
[7] = S. cerevisiae deletion strains, locus YHR030C, strain SLT2, stronger effect = lower value
[8] = S. cerevisiae deletion strains, locus YHR087W, strain rtc3, stronger effect = lower value
[9] = S. cerevisiae deletion strains, locus YJR043C, strain POL32, stronger effect = lower value
[10] = S. cerevisiae deletion strains, locus YJR075W, strain HOC1, stronger effect = lower value
[11] = S. cerevisiae deletion strains, locus YKL190W, strain CNB1, stronger effect = lower value
[12] = S. cerevisiae deletion strains, locus YLR039C, strain RIC1, stronger effect = lower value
[13] = S. cerevisiae deletion strains, locus YLR058C, strain SHM2 (second series), stronger effect = lower value
[14] = S. cerevisiae deletion strains, locus YLR085C, strain ARP6, stronger effect = lower value
[15] = S. cerevisiae deletion strains, locus YLR262C, strain YPT6, stronger effect = lower value
[16] = S. cerevisiae deletion strains, locus YML094W, strain GIM5, stronger effect = lower value
[17] = S. cerevisiae deletion strains, locus YMR219W, strain ESC1, stronger effect = lower value
[18] = S. cerevisiae deletion strains, locus YMR263W, strain SAP30, stronger effect = lower value
[19] = S. cerevisiae deletion strains, locus YNL153C, strain GIM3, stronger effect = lower value
[20] = S. cerevisiae deletion strains, locus YNL298W, strain CLA4 (second series), stronger effect = lower value
[21] = S. cerevisiae deletion strains, locus YNL322C, strain KRE1, stronger effect = lower value
[22] = S. cerevisiae deletion strains, locus YNR030W, strain Alg12, stronger effect = lower value
[23] = S. cerevisiae deletion strains, locus YPL055C, strain LGE1, stronger effect = lower value
[24] = S. cerevisiae deletion strains, locus YPL241C, strain CIN2, stronger effect = lower value
[25] = S. cerevisiae deletion strains, locus YPR135W, strain CTF4, stronger effect = lower value

Measured: normalized growth

CN(C)c1ccc(/C=N\NC(=O)CCc2ccc(O)cc2)c(Cl)c1
inactive: [1] 1.01 | [2] 0.998 | [3] 1.05 | S. cerevisiae deletion strains, locus YDL134C, strain PPH21, stronger effect = lower value 1.01 | [4] 1.01 | [5] 0.974 | [6] 1.02 | [7] 0.992 | [8] 0.995 | [9] 1.01 | [10] 1.01 | [11] 1.01 | [12] 0.951 | [13] 1.01 | [14] 0.999 | [15] 0.946 | [16] 0.974 | [17] 1.01 | [18] 1.02 | S. cerevisiae deletion strains, locus YMR307W, strain GAS1, stronger effect = lower value 0.97 | [19] 1 | [20] 0.999 | [21] 1.01 | [22] 1.01 | [23] 0.985 | [24] 0.967 | [25] 1.01

CCOC(=O)CCc1cc(N=Cc2cc(Cl)cc(Cl)c2O)c(O)c(N=Cc2cc(Cl)cc(Cl)c2O)c1
active: [1] 0.257 | [2] 0.225 | [3] 0.48 | [4] 0.328 | [5] 0.254 | [6] 0.14 | [7] 0.126 | [8] 0.0846 | S. cerevisiae deletion strains, locus YJL187C, strain SWE1, stronger effect = lower value 0.204 | [9] 0.403 | [10] 0.245 | [11] 0.537 | [12] 0.164 | [13] 0.598 | [14] 0.14 | [15] 0.156 | [16] 0.243 | [17] 0.278 | [18] 0.354 | [19] 0.454 | [20] 0.411 | [21] 0.935 | [22] 0.63 | [23] 0.212 | [24] 0.476 | [25] 0.558 | S. cerevisiae strains, strain wild type, stronger effect = lower value 0.555

CCOC(=O)CCc1cc(N=Cc2cc(Br)ccc2O)c(O)c(N=Cc2cc(Br)ccc2O)c1
inactive: S. cerevisiae deletion strains, locus YAR019C, strain CDC15, stronger effect = lower value 0.963 | S. cerevisiae deletion strains, locus YBL105C, strain PKC1, stronger effect = lower value 0.959 | S. cerevisiae deletion strains, locus YBR135W, strain CKS1, stronger effect = lower value 0.968 | S. cerevisiae deletion strains, locus YBR136W, strain MEC1, stronger effect = lower value 0.966 | S. cerevisiae deletion strains, locus YBR160W, strain CDC28, stronger effect = lower value 0.959 | S. cerevisiae deletion strains, locus YDL017W, strain CDC7, stronger effect = lower value 0.962 | S. cerevisiae deletion strains, locus YDL028C, strain MPS1, stronger effect = lower value 0.968 | [3] 0.967 | S. cerevisiae deletion strains, locus YDL108W, strain KIN28, stronger effect = lower value 0.959 | S. cerevisiae deletion strains, locus YDL132W, strain cdc53, stronger effect = lower value 0.961 | S. cerevisiae deletion strains, locus YDL214C, strain PRR2, stronger effect = lower value 0.834 | S. cerevisiae deletion strains, locus YDR052C, strain DBF4, stronger effect = lower value 0.953 | S. cerevisiae deletion strains, locus YDR054C, strain cdc34, stronger effect = lower value 0.951 | S. cerevisiae deletion strains, locus YDR226W, strain ADK1, stronger effect = lower value 0.979 | S. cerevisiae deletion strains, locus YDR477W, strain SNF1, stronger effect = lower value 0.805 | S. cerevisiae deletion strains, locus YER123W, strain YCK3, stronger effect = lower value 0.66 | S. cerevisiae deletion strains, locus YER133W, strain GLC7, stronger effect = lower value 0.788 | S. cerevisiae deletion strains, locus YFL009W, strain cdc4, stronger effect = lower value 0.962 | S. cerevisiae deletion strains, locus YFL029C, strain CAK1, stronger effect = lower value 0.955 | S. cerevisiae deletion strains, locus YFR003C, strain YPI1, stronger effect = lower value 0.961 | S. cerevisiae deletion strains, locus YFR019W, strain FAB1, stronger effect = lower value 0.877 | S. cerevisiae deletion strains, locus YFR028C, strain CDC14, stronger effect = lower value 0.974 | S. cerevisiae deletion strains, locus YGR040W, strain KSS1, stronger effect = lower value 0.824 | S. cerevisiae deletion strains, locus YGR052W, strain FMP48, stronger effect = lower value 0.768 | S. cerevisiae deletion strains, locus YHR079C, strain IRE1, stronger effect = lower value 0.622 | S. cerevisiae deletion strains, locus YHR082C, strain KSP1, stronger effect = lower value 0.843 | S. cerevisiae deletion strains, locus YHR205W, strain SCH9, stronger effect = lower value 0.87 | S. cerevisiae deletion strains, locus YIL147C, strain SLN1, stronger effect = lower value 0.962 | S. cerevisiae deletion strains, locus YJL095W, strain BCK1, stronger effect = lower value 0.643 | S. cerevisiae deletion strains, locus YJL128C, strain PBS2, stronger effect = lower value 0.942 | S. cerevisiae deletion strains, locus YJL157C, strain FAR1, stronger effect = lower value 0.773 | S. cerevisiae deletion strains, locus YJR016C, strain ILV3, stronger effect = lower value 0.968 | S. cerevisiae deletion strains, locus YJR066W, strain TOR1 (second series), stronger effect = lower value 0.764 | S. cerevisiae deletion strains, locus YJR066W, strain TOR1, stronger effect = lower value 0.727 | S. cerevisiae deletion strains, locus YKL048C, strain ELM1, stronger effect = lower value 0.873 | S. cerevisiae deletion strains, locus YKL067W, strain YNK1, stronger effect = lower value 0.823 | S. cerevisiae deletion strains, locus YKL101W, strain HSL1, stronger effect = lower value 0.833 | S. cerevisiae deletion strains, locus YKL193C, strain SDS22, stronger effect = lower value 0.965 | S. cerevisiae deletion strains, locus YKL203C, strain TOR2, stronger effect = lower value 0.786 | S. cerevisiae deletion strains, locus YLR133W, strain CKI1, stronger effect = lower value 0.804 | S. cerevisiae deletion strains, locus YLR403W, strain SFP1, stronger effect = lower value 0.75 | S. cerevisiae deletion strains, locus YML070W, strain DAK1, stronger effect = lower value 0.727 | S. cerevisiae deletion strains, locus YMR001C, strain CDC5, stronger effect = lower value 0.961 | S. cerevisiae deletion strains, locus YMR205C, strain PFK2 (second series), stronger effect = lower value 0.841 | S. cerevisiae deletion strains, locus YMR277W, strain FCP1, stronger effect = lower value 0.971 | S. cerevisiae deletion strains, locus YNL006W, strain LST8, stronger effect = lower value 0.976 | S. cerevisiae deletion strains, locus YNL020C, strain ARK1, stronger effect = lower value 0.79 | S. cerevisiae deletion strains, locus YNL161W, strain CBK1, stronger effect = lower value 0.959 | S. cerevisiae deletion strains, locus YNL183C, strain NPR1, stronger effect = lower value 0.754 | S. cerevisiae deletion strains, locus YNL207W, strain RIO2, stronger effect = lower value 0.957 | S. cerevisiae deletion strains, locus YNL222W, strain SSU72, stronger effect = lower value 0.975 | S. cerevisiae deletion strains, locus YNL307C, strain MCK1 (second series), stronger effect = lower value 0.76 | S. cerevisiae deletion strains, locus YOL078W, strain AVO1, stronger effect = lower value 0.965 | S. cerevisiae deletion strains, locus YOL136C, strain PFK27, stronger effect = lower value 0.679 | S. cerevisiae deletion strains, locus YOR061W, strain CKA2, stronger effect = lower value 0.809 | S. cerevisiae deletion strains, locus YOR119C, strain RIO1, stronger effect = lower value 0.84 | S. cerevisiae deletion strains, locus YOR231W, strain MKK1, stronger effect = lower value 0.657 | S. cerevisiae deletion strains, locus YOR329C, strain SCD5, stronger effect = lower value 0.961 | S. cerevisiae deletion strains, locus YPL031C, strain PHO85, stronger effect = lower value 0.8 | S. cerevisiae deletion strains, locus YPL153C, strain RAD53, stronger effect = lower value 0.784 | S. cerevisiae deletion strains, locus YPL204W, strain HRR25, stronger effect = lower value 0.754 | S. cerevisiae deletion strains, locus YPL209C, strain IPL1, stronger effect = lower value 0.964 | S. cerevisiae deletion strains, locus YPR025C, strain CCL1, stronger effect = lower value 0.954 | S. cerevisiae deletion strains, locus YPR106W, strain ISR1, stronger effect = lower value 0.98 | S. cerevisiae deletion strains, locus YPR111W, strain DBF20, stronger effect = lower value 0.958 | S. cerevisiae deletion strains, strain NNK1, stronger effect = lower value 0.964 | S. cerevisiae deletion strains, strain TSCII, stronger effect = lower value 0.96
active: S. cerevisiae deletion strains, locus YGR092W, strain DBF2, stronger effect = lower value 0.371 | [7] 0.562 | S. cerevisiae deletion strains, locus YLR113W, strain HOG1, stronger effect = lower value 0.65 | S. cerevisiae deletion strains, locus YPL256C, strain CLN2, stronger effect = lower value 0.579
